PubChem BioAssay (NCATS)
Inconclusive results are not listed. Activity calls are given as the source filed them. Calls come from the whole dose curve; as a rule, active = well fitted cell-killing curve with a large enough effect; inconclusive = small, poorly fitted or top-dose-only effect, or effect the other way; inactive = flat fitted curve, though single readings scatter.

Experiments:
Assay in all cases: Primary qHTS to identify gynecologic anti-cancer compounds using libraries of approved drugs and bioactive compounds (AID 1345084); note: nearly all actives have a fitted effect of over 55% in size
CAOV3 = conditions: Gynecologic cancer cell panel viability, ATPlite luminescence, 48 h; series mostly up to 57.5 µM
How it was run: (§1)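 Cell viability after 48 h drug treatment, ATPlite luminescence readout; five doses.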

CASKI = conditions: Gynecologic cancer cell panel viability, ATPlite luminescence, 48 h; series mostly up to 57.5 µM
How it was run: as §1

Es-2 = conditions: Gynecologic cancer cell panel viability, ATPlite luminescence, 48 h; series mostly up to 57.5 µM
How it was run: as §1

HeLa = conditions: Gynecologic cancer cell panel viability, ATPlite luminescence, 48 h; series mostly up to 57.5 µM
How it was run: as §1

Hek293T = conditions: Gynecologic cancer cell panel viability, ATPlite luminescence, 48 h, control line for the selectivity index; series mostly up to 57.5 µM
How it was run: as §1

JEG-3 = conditions: Gynecologic cancer cell panel viability, ATPlite luminescence, 48 h; series mostly up to 57.5 µM
How it was run: as §1

OV90 = conditions: Gynecologic cancer cell panel viability, ATPlite luminescence, 48 h; series mostly up to 57.5 µM
How it was run: as §1

PA-1 = conditions: Gynecologic cancer cell panel viability, ATPlite luminescence, 48 h; series mostly up to 57.5 µM
How it was run: as §1

SKOV3 = conditions: Gynecologic cancer cell panel viability, ATPlite luminescence, 48 h; series mostly up to 57.5 µM
How it was run: as §1

Tov-21-G = conditions: Gynecologic cancer cell panel viability, ATPlite luminescence, 48 h; series mostly up to 57.5 µM
How it was run: as §1

Tov112D = conditions: Gynecologic cancer cell panel viability, ATPlite luminescence, 48 h; series mostly up to 57.5 µM
How it was run: as §1
% is set by controls: 0 for no effect and ±100 for the full control effect.

O=C(NCC(=O)N1CC[C@H](NC2CCC(O)(c3ccc(-c4ncccn4)cn3)CC2)C1)c1cccc(C(F)(F)F)c1 (stereo not given in full)
inactive: Potency (CAOV3) | Potency (CASKI) | Potency (Es-2) | Potency (HeLa) | Potency (Hek293T) | Potency (JEG-3) | Potency (OV90) | Potency (PA-1) | Potency (SKOV3) | Potency (Tov-21-G) | Potency (Tov112D)

CC1OC(OC2C(C)OC(OC3C(OC(=O)/C=C/c4ccc(O)cc4)C(CO)OC(OC4(COC(=O)/C=C/c5ccc(O)cc5)OC(CO)C(O)C4O)C3OC3OCC(O)(CO)C3O)C(O)C2O)C(O)C(O)C1O (stereo not given)
inactive: activity change, negative = cytotoxicity (CAOV3) -2.97% [at 11.6 µM] | activity change, negative = cytotoxicity (CASKI) 10% [at 11.6 µM] | activity change, negative = cytotoxicity (Es-2) -0.759% [at 11.6 µM] | activity change, negative = cytotoxicity (HeLa) -8.01% [at 11.6 µM] | activity change, negative = cytotoxicity (Hek293T) 0.502% [at 11.6 µM] | activity change, negative = cytotoxicity (JEG-3) 2.4% [at 11.6 µM] | activity change, negative = cytotoxicity (OV90) 8.76% [at 11.6 µM] | activity change, negative = cytotoxicity (PA-1) -0.866% [at 11.6 µM] | activity change, negative = cytotoxicity (SKOV3) 28.4% [at 11.6 µM] | activity change, negative = cytotoxicity (Tov-21-G) 1.37% [at 11.6 µM] | activity change, negative = cytotoxicity (Tov112D) -2.2% [at 11.6 µM]

C=C(C)[C@@H]1CC[C@](C)(O)[C@@H](OC(=O)c2ccccc2)C1
inactive: Potency (CAOV3) | Potency (CASKI) | Potency (Es-2) | Potency (HeLa) | Potency (Hek293T) | Potency (JEG-3) | Potency (OV90) | Potency (PA-1) | Potency (SKOV3) | Potency (Tov-21-G) | Potency (Tov112D)

Cc1ccc2c(c1)C=Cc1cc(C)ccc1C2c1cn(Cc2ccc(C(=O)Nc3nn[nH]n3)o2)c(=O)[nH]c1=S
inactive: Potency (CAOV3) | Potency (CASKI) | Potency (Es-2) | Potency (HeLa) | Potency (Hek293T) | Potency (JEG-3) | Potency (OV90) | Potency (PA-1) | Potency (SKOV3) | Potency (Tov-21-G) | Potency (Tov112D)

Cc1cc(O)cc(Oc2cc(C)c(C(=O)O)c(O)c2)c1
inactive: Potency (CAOV3) | Potency (CASKI) | Potency (Es-2) | Potency (HeLa) | Potency (Hek293T) | Potency (JEG-3) | Potency (OV90) | Potency (PA-1) | Potency (SKOV3) | Potency (Tov-21-G) | Potency (Tov112D)

C[C@@H]1CC[C@]2(C(=O)O[C@@H]3O[C@H](CO)[C@@H](O)[C@H](O)[C@H]3O)CC[C@]3(C)C(=CCC4[C@@]5(C)C[C@@H](O)[C@H](O)C(C)(C)C5CC[C@]43C)C2[C@]1(C)O (stereo not given in full)
inactive: Potency (CAOV3) | Potency (CASKI) | Potency (Es-2) | Potency (HeLa) | Potency (Hek293T) | Potency (JEG-3) | Potency (OV90) | Potency (PA-1) | Potency (SKOV3) | Potency (Tov-21-G) | Potency (Tov112D)

COc1c(C)c(OCC=C(C)C)cc2c1C(=O)NC2=O
inactive: Potency (CAOV3) | Potency (CASKI) | Potency (Es-2) | Potency (HeLa) | Potency (Hek293T) | Potency (JEG-3) | Potency (OV90) | Potency (PA-1) | Potency (SKOV3) | Potency (Tov-21-G) | Potency (Tov112D)

CO[C@@]12CC3[C@@H]([C@@H](O)[C@@H](OC(C)=O)C4[C@](C)(COC(C)=O)CCC[C@]34C)[C@@H](C)C1=CC(=O)O2 (stereo not given in full)
inactive: Potency (CAOV3) | Potency (CASKI) | Potency (Es-2) | Potency (HeLa) | Potency (Hek293T) | Potency (JEG-3) | Potency (OV90) | Potency (PA-1) | Potency (SKOV3) | Potency (Tov-21-G) | Potency (Tov112D)

CC1CC(O)C2(C)C(C(=O)O)=CCCC2C1(C)CCc1ccoc1 (stereo not given)
inactive: Potency (CAOV3) | Potency (CASKI) | Potency (Es-2) | Potency (HeLa) | Potency (Hek293T) | Potency (JEG-3) | Potency (OV90) | Potency (PA-1) | Potency (SKOV3) | Potency (Tov-21-G) | Potency (Tov112D)

OC1COC(OCC2OC(OCCc3ccccc3)C(O)C(O)C2O)C(O)C1O (stereo not given)
inactive: Potency (CAOV3) | Potency (CASKI) | Potency (Es-2) | Potency (HeLa) | Potency (Hek293T) | Potency (JEG-3) | Potency (OV90) | Potency (PA-1) | Potency (SKOV3) | Potency (Tov-21-G) | Potency (Tov112D)

CC1=C(C)C(=O)OC(C(C)(O)C2CCC3C4CC=C5CC(OC6OC(COC7OC(CO)C(O)C(O)C7O)C(O)C(O)C6O)CC(O)C5(C)C4CCC32C)C1 (stereo not given)
inactive: Potency (CAOV3) | Potency (CASKI) | Potency (Es-2) | Potency (HeLa) | Potency (Hek293T) | Potency (JEG-3) | Potency (OV90) | Potency (PA-1) | Potency (SKOV3) | Potency (Tov-21-G) | Potency (Tov112D)

COc1cc2c(cc1O)C1(OC)Cc3ccc4c(c3C1N(C)CC2)OCO4 (stereo not given)
inactive: Potency (CAOV3) | Potency (CASKI) | Potency (Es-2) | Potency (HeLa) | Potency (Hek293T) | Potency (JEG-3) | Potency (OV90) | Potency (PA-1) | Potency (SKOV3) | Potency (Tov-21-G) | Potency (Tov112D)

CC1(C)CC[C@]2(C(=O)O)CC[C@]3(C)C(=CCC4[C@@]5(C)C[C@H](O)[C@H](O[C@@H]6OC[C@H](O)[C@H](O)[C@H]6O)[C@@](C)(CO)C5CC[C@]43C)[C@@H]2C1 (stereo not given in full)
inactive: Potency (CAOV3) | Potency (CASKI) | Potency (Es-2) | Potency (HeLa) | Potency (Hek293T) | Potency (JEG-3) | Potency (OV90) | Potency (PA-1) | Potency (SKOV3) | Potency (Tov-21-G) | Potency (Tov112D)

CN1C(=O)N[C@@H](Cc2c[nH]c3c(Cl)cccc23)C1=O
inactive: Potency (CAOV3) | Potency (CASKI) | Potency (Es-2) | Potency (HeLa) | Potency (Hek293T) | Potency (JEG-3) | Potency (OV90) | Potency (PA-1) | Potency (SKOV3) | Potency (Tov-21-G) | Potency (Tov112D)

COC(=O)CC[C@@H](C)[C@H]1CC[C@H]2[C@@H]3CC(=O)[C@H]4C[C@H](OC(C)=O)CC[C@]4(C)[C@H]3CC[C@]12C
inactive: Potency (CAOV3) | Potency (CASKI) | Potency (Es-2) | Potency (HeLa) | Potency (Hek293T) | Potency (JEG-3) | Potency (OV90) | Potency (PA-1) | Potency (SKOV3) | Potency (Tov-21-G) | Potency (Tov112D)
